Compounds with a hit are over-represented: about 2.6% of the library has one in this group of screens.
EBV LMP1 NFkB: Epstein-Barr LMP1 NF-kappaB reporter inhibition; LMP1-induced NF-kappaB luciferase reporter cells, luminescence; 350,000 compounds, 0.69% hits; inhibition, % at 12.5 µM; in the data active = inhibition above about 41%;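 also: 0% = neutral control wells and 100% = reference inhibitor control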
EWS-Fli inh: EWS/Fli transcriptional activity inhibition. AID 651661. A673 NR0B1-luciferase reporter, viability-normalised. 350,000 compounds, 0.67% hits. inhibition, % at 12.6 µM;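 active = mean inhibition of at least 50% after viability correction, with every replicate also passing that limit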;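 also: firefly luciferase signal divided by Alamar Blue viability fluorescence both relative to DMSO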
LGR2 antag: Drosophila LGR2 receptor signaling inhibition; HEK293 LGR2, CRE-luciferase, bursicon-stimulated, 4 h; inhibition, % at 9.99 µM; 380,000 compounds, 0.35% hits;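 active = drop in luminescence signal, shown as inhibition above about 50% in the replicate tests, limit read from the data, passing the limit was not always enough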;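 also: agonist challenge used bursicon conditioned medium at about half maximal strength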
TWEAK Fn14 block: TWEAK-Fn14 signaling inhibition | TWEAK-stimulated Fn14 reporter cells, luciferase luminescence, 8 h | inhibition, % at 10 µM | 360,000 compounds, 2% hits; in the data active = inhibition above about 50%
TROY signal inh: inhibitors of TROY-dependent NF-kB signaling | AID 1347056 | inhibition, % at 10 µM | 360,000 compounds, 0.98% hits | Q293 LMP1-TROYcd NF-kB luciferase reporter, 4 h;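 active = compounds whose plate-normalised and pattern-corrected inhibition of the luciferase reporter signal at the single screening dose is 50% or more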
DNA binding: DNA binding small molecules; shares compounds with EWS-Fli inh; salmon sperm DNA acridine orange fluorescence polarization; AC35, µM (doses to about 68 µM), inactives show at the highest dose activity change, negative = DNA binding; 640 compounds, 2% hits; AID 720586;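 active = fitted curve reaches a 35% signal fall AC35 below twice the sample's top valid tested dose, actives reach about 48 µM in these data; inactive = the rest, including activity in the rising direction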;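 also: lower polarization ratio signals compound binding to DNA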
* marks the source's active call; other numbers are inactive results; nt = no result shown; ! = not active in a repeat; [ ] = remark or other dose.

SMILES | EBV LMP1 NFkB | EWS-Fli inh | LGR2 antag | TWEAK Fn14 block | TROY signal inh | DNA binding
CCOC(=O)Cc1ccc(NC(=O)c2ccccc2Br)cc1 | 4 | 52* | nt | 7 | -2 | -1%
Cc1ccc(/C=C2\SC(=S)N(CCCC(=O)NNC(=O)c3ccccc3O)C2=O)cc1 | 55* | 82* | 1 | 87* | 69* | 9%
C/C=C/c1ccc(C2[C@@H]3CN(C(=O)Cc4ccccc4)C[C@H]2N3)cc1 (stereo partly drawn) | nt | 55*! | 1 | nt | nt | -2%
CCCNC(=O)N1[C@H](C#N)[C@H](c2ccc(C#Cc3cccc(F)c3)cc2)[C@H]1CO | nt | 61* | 4 | nt | nt | -1%
CCNC(=O)c1cc2c(c(-c3cccc(-c4cccc(OC)c4)c3)n1)[C@H](CCO)N([S@@](=O)C(C)(C)C)C2 | nt | 63* | -10 | nt | nt | -13%
O=c1oc2cc(O)ccc2s1 | 13 | 60* | nt | 9 | 0 | -3%
C[C@@H]1CN([C@H](C)CO)C(=O)c2cc(NS(=O)(=O)c3ccc(Cl)cc3)ccc2O[C@H]1CN(C)C(=O)Nc1ccc(F)cc1 | nt | 8 | -6 | nt | nt | nt
CC1CCc2nc(N)c(C#N)c(-c3ccncc3)c2C1 (stereo not drawn) | 6 | nt | nt | 3 | -12 | nt
COc1ccc(Nc2c3c(nc4ccccc24)CCCC3)cc1OC | 0 | -5 | 21 | -1 | -7 | nt
Cc1cccc(C)c1NC(=O)CNC(=O)c1cn(-c2ccccc2)nc1-c1ccccc1 | -5 | nt | -8 | 7 | -26 | nt
N#C[C@H]1[C@H](c2ccc(-c3ccccc3F)cc2)[C@@H](CO)N1C(=O)c1ccccn1 | nt | 57* | -23 | nt | nt | -11%
CC(C)NC(=O)Nc1ccc2c(c1)C(=O)N([C@H](C)CO)C[C@H](C)[C@H](CN(C)CC1CC1)O2 | nt | -9 | -1 | nt | nt | nt
N#C[C@H]1[C@H](c2ccc(C#Cc3ccccc3F)cc2)[C@@H](CO)N1C(=O)C1CCCCC1 | nt | 66* | 34 | nt | nt | -14%[60 µM]
CCC(=O)N1[C@@H]2c3ccc(-c4ccncc4)c(=O)n3C[C@H]1[C@H](CO)[C@H]2C(=O)N1CCc2ccccc2C1 | nt | 3 | -11 | nt | nt | nt
O=C(C[C@@H]1C[C@H]2c3cc(NC(=O)CC4CC4)ccc3O[C@H]2[C@H](CO)O1)NCc1ccccc1F | nt | 56* | 1 | nt | nt | -4%
CO[C@@H]1CN(C)C(=O)c2cc(NS(=O)(=O)c3ccccc3)ccc2OC[C@H](C)N(Cc2ccccn2)C[C@H]1C | nt | 0 | 4 | nt | nt | nt
CN(C)CCCN(C(=O)CCSc1ccccc1)c1nc2cc3c(cc2s1)OCO3 | 20 | 1 | 1 | 31 | -45 | nt
Cc1noc(C)c1S(=O)(=O)Nc1ccc2c(c1)C(=O)N([C@@H](C)CO)C[C@H](C)[C@@H](CN(C)C(=O)Nc1ccccc1)OCCCC[C@@H](C)O2 | nt | -11 | -4 | nt | nt | nt
Cc1c(-c2nc(-c3ccc(C(C)(C)C)cc3)no2)n(C)oc1=O | 6 | 56* | -8 | -39 | -63 | 3.5µM*
C[C@H](CO)N1C[C@H](C)[C@H](CN(C)Cc2ccc(C(=O)Nc3ccccc3N)cc2)Oc2c(cccc2N(C)C)C1=O | nt | 54* | -7 | nt | nt | 4%
O=C(CCCN1C(=O)/C(=C/c2ccccc2Cl)SC1=S)NNC(=O)c1ccc(Cl)cc1 | 21 | 74* | 6 | 53* | 66* | 5%
C[C@H]1CN([C@@H](C)CO)C(=O)c2cccc(NC(=O)c3ccc(-c4nccs4)cc3)c2O[C@@H]1CN(C)Cc1ccc(C(=O)Nc2ccccc2N)cc1 | nt | 52* | 9 | nt | nt | 7%
O=C(COc1ccccc1)Nc1cccc(-c2nn[nH]n2)c1 | -10 | 6 | 5 | -7 | -26 | nt
N#C[C@@H]1[C@H](c2ccc(C#Cc3ccc(F)cc3)cc2)[C@@H](CO)N1C(=O)Nc1ccc(F)cc1 | nt | 75* | 59* | nt | nt | 1%
CCOC(=O)N1CCN(Cc2nc(N)nc(Nc3ccc(OC)cc3)n2)CC1 | -6 | -2 | -7 | -3 | -7 | nt
